Drawing on PubChem BioAssay AID624351 (Southern Research Specialized Biocontainment Screening …, 2012), this text covers IC50 for 32 compounds.

Among all 2,400 compounds or so, about 1,400 (58%) were called active.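 How the source made its calls: active means inhibition of 30% or more at any tested dose; inconclusive means primary hits over the limit that were never retested; inactive means the rest.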 So high a share suggests a set chosen from earlier hits. The list shows a part of the results.

This experiment in a line: ADP Hunter readout inhibition without MgcRacGAP – biochemical, coupled enzyme counter-screen, artefact control for MgcRacGAP inhibitor project, dose response (AID 624351).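 Further: signal is the ADP detection kit reading of free GDP without any GAP enzyme.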 As to conditions: fluorescence, no MgcRacGAP; series mostly up to 80 µM.
As to `COc1ccc(CN2CCCC(C(=O)N3CCCC3)C2)cc1` (configuration not stated), the IC50 result was “inactive”.
Under `O=C1CCCCCN1Sc1ccccc1` stands “inactive”.
Turning to `Cc1cc(/C=C2\SC(=S)NC2=O)cc(C)c1O`, the IC50 is 29.1 µM (active).
For the compound `COC(=O)C1C(O)=C(C=Nc2ccc(N)cc2)C(=O)CC1(C)C` (configuration not stated), the IC50 is 57.5 µM (active).
For the compound `COC(=O)C1=C(C)N(Cc2ccco2)C(=O)/C1=C\c1ccc([N+](=O)[O-])cc1`, the IC50 entry was “inactive”.
As for `CS(=O)(=O)N1CCN(C2C3CC4CC(C3)CC2C4)CC1` (configuration not stated), the IC50 result was “inactive”.
On to `Cc1ccc(N2C(S)=C(C#N)C(=O)NC2c2ccco2)cc1` (configuration not stated), for which the IC50 result is “inactive”.
Under `COc1ccc(Br)cc1CN1CCN(Cc2c[nH]c3ccccc23)CC1` stands “inactive”.
As to `O=C(O)C1CSC(c2ccco2)N1` (configuration not stated), the IC50 entry was “inactive”.
With `Oc1ccc(/C=N/NC2=NCCCCC2)c(O)c1`, the IC50 was 67.6 µM (active).
On to `COc1cc(/C=C(/NC(=O)c2ccccc2)C(=O)Nc2ccc(O)cc2)c([N+](=O)[O-])cc1OC`, for which the IC50 was 58 µM (active).
Under `O=C(CCn1cnc2ccccc21)N/N=C/c1ccc(O)cc1` stands 57.4 µM (active).
For the compound `N#Cc1ccccc1S(=O)(=O)N1CCN(C(=O)Cc2coc3cc(O)ccc23)CC1`, the IC50 was 33.6 µM (active).
Under `Cc1c(NC(=O)CN2CC(C)OC(C)C2)c(=O)n(-c2ccccc2)n1C` (configuration not stated) stands “inactive”.
Under `CC(C(=O)NCC(=O)Nc1ccc(F)c(F)c1F)N1CCN(c2ccc(O)cc2)CC1` (configuration not stated) stands 54.3 µM (active); under `COc1ccccc1N1CCN(CC(=O)c2ccc(F)cc2)CC1`, “inactive”; under `O=C(c1ccccc1F)N1CCN(Cc2ccccc2F)CC1`, “inactive”.
The value for `O=C(CN1CCN(Cc2ccccc2)CC1)Nc1ccc(F)c(F)c1` was “inactive”.
As to `COc1cc(OC)c(OC)cc1CN1CCN(Cc2ccc(SC)cc2)CC1`, the IC50 entry is “inactive”.
In the case of `c1ccc(CNC23CC4CC(CC(C4)C2)C3)nc1`, the IC50 result was “inactive”.
The value for `COCCNCCOCCOc1ccc(Cl)c(C)c1` was “inactive”.
Consider `CCCc1cc(=S)n2c([nH]c3ccccc32)c1C#N`, for which the IC50 is 57.3 µM (active).
For the compound `O=C1/C(=C/c2ccc(O)c(O)c2)Oc2cc(O)ccc21`, the IC50 is 28.2 µM (active).
For `O=S(=O)(Nc1ccccc1F)c1cccc(NC(=S)NCCN2CCOCC2)c1`, the IC50 entry is “inactive”.
As for `CN1C(=O)/C(=C/C=C2/CCCN2C)N(C)C1=S`, the IC50 is 24.6 µM (active).
Turning to `O=C(c1cccs1)N1CCN(Cc2ccncc2)CC1`, the IC50 entry is “inactive”.
Under `COc1cc(OC)c(OC)cc1/C=N/N(C)c1ccccc1` stands 56.4 µM (active); under `O=S(=O)(c1ccc2ccccc2c1)N1CCN(c2ccc(O)cc2)CC1`, 39.5 µM (active); under `Oc1ccc(Cc2ccccc2Cl)c(O)c1`, 60.2 µM (active).
For `O=C(Nc1ccc(O)cc1)c1cc2n(n1)C(C(F)(F)F)CC(c1ccco1)N2` (configuration not stated), the IC50 is 28.7 µM (active).
`CC(C)(C)CC(C)(C)NCC(=O)Nc1c2c(nc3ccccc13)CCC2`: the IC50 entry is “inactive”.
Consider `Cc1ccn2c(=S)[nH]nc2c1`, for which the IC50 was 46.7 µM (active).
